Our source for the Potency, activity change, negative = inhibition and activity change, negative = reduced viability values is PubChem BioAssay (NCATS).

Structures are written as SMILES. Results filed as inconclusive are left out. Entries that show only a call come without a potency. A number with no mark means an inactive call. Calls of active or inactive are those of the source. Calls come from the whole dose curve; tested in HEK293 reporter line.

The first experiment in a line: qHTS for Inhibitors of the Functional Ribonucleoprotein Complex (vRNP) of Lassa (LASV) Arenavirus: LASV Primary Screen - GLuc reporter signal (AID 1347082). Note: nearly all actives have a fitted effect of over 60% in size. The following applies: LASV minigenome vRNP, Gaussia luciferase reporter; series mostly up to 57.5 µM. On the technique in general: qHTS replaces the single test concentration by a dilution series.
Consider `c1ccc2sc(SSc3nc4ccccc4s3)nc2c1`, for which the Potency entry is “inactive”.
Take `CN1C(C)(C)CCCC1(C)C`: the Potency entry is “inactive”.
On the same count and under the same terms, the same measure for `CCCC(=O)OCOC(=O)C1=C(C)NC(C)=C(C(=O)OC)C1c1cccc(Cl)c1Cl` (stereo unspecified): “inactive”; for `C[C@@H]1CN(c2c(F)c(F)c3c(=O)c(C(=O)O)cn(C4CC4)c3c2F)C[C@H](C)N1`: “inactive”; for `CN1CCN(N)CC1`: “inactive”.
Regarding `CC(=O)Oc1cc(C(C)C)c(OCCN(C)C)cc1C`, the Potency entry was “inactive”.
Still for that read-out and setting: as for `CCCCCCCCCCCCCCCC(=O)NCCO`, the entry is “inactive”.
As for `Cc1c(NC(=O)c2cccnc2)c(=O)n(-c2ccccc2)n1C`, the Potency result was “inactive”.
Same read-out and setting: as for `NC(Cc1ccc(Cl)cc1)C(=O)O` (stereo unspecified), the entry is “inactive”; as for `COc1ccc(C(=O)c2ccccc2O)c(O)c1`, “inactive”; as for `COC(=O)N/N=C/c1c[n+]([O-])c2ccccc2[n+]1[O-]`, “inactive”.
With `Cc1cc(C(C#N)c2ccc(Cl)cc2)c(Cl)cc1NC(=O)c1cc(I)cc(I)c1O` (stereo unspecified), the Potency entry is “inactive”.
As for `O=C(O)[C@@H]1CSCN1`, the Potency entry was “inactive”.
Same read-out and setting: as for `COc1ccc(Cc2cnc(N)nc2N)cc1OC`, the entry is “inactive”.
On the same count and under the same terms, the same measure for `CN(C)[C@@H]1C(=O)C(C(N)=O)=C(O)[C@@]2(O)C(=O)C3=C(O)c4c(O)cccc4C[C@H]3C[C@@H]12`: “inactive”.
Same read-out and setting: as for `CCCCOCCOC(=O)c1cccnc1`, the entry is “inactive”.
In the case of `CC1(C)O[C@H]2CC(=O)OC[C@]23[C@H]2CC[C@@]4(C)[C@H](c5ccoc5)OC(=O)[C@H]5O[C@]54[C@]2(C)C(=O)C[C@@H]13`, the Potency result is “inactive”.
For `NCCNCCNCCNCCN`, the activity change, negative = inhibition is -3.37% [at 11.5 µM].
In the case of `CC(=O)OCC(=O)[C@@]1(OC(C)=O)[C@@H](C)C[C@H]2[C@@H]3C[C@H](F)C4=CC(=O)C=C[C@]4(C)[C@@]3(F)[C@@H](O)C[C@@]21C`, the Potency result was “inactive”.
In the case of `COc1ccc(C(=O)N2CCN(CC(=O)N3CCOCC3)CC2)cc1`, the Potency result was “inactive”.
On the same count and under the same terms, as for `Cc1c(N(C)CS(=O)(=O)O)c(=O)n(-c2ccccc2)n1C`, the entry is “inactive”; as for `CCCCCCCC/C=C/C(=O)O`, “inactive”.
The same measure, in the same setting: the same measure for `CCN1CC(CCN2CCOCC2)C(c2ccccc2)(c2ccccc2)C1=O` (stereo unspecified): “inactive”; for `CC(=O)OCC(COC(C)=O)OC(C)=O`: “inactive”; for `O=C(O)c1cc(-c2ccccc2)nc2ccccc12`: “inactive”.
Turning to `Cc1ccc2ccc(Cl)cc2n1`, the Potency result was “inactive”.
Same read-out and setting: the same measure for `CNCC(O)c1ccc(O)c(O)c1` (stereo unspecified): “inactive”; for `CC(C)(Sc1cc(C(C)(C)C)c(O)c(C(C)(C)C)c1)Sc1cc(C(C)(C)C)c(O)c(C(C)(C)C)c1`: “inactive”.
On the same count and under the same terms, as for `COc1ccc(C(=O)CC(=O)c2ccc(C(C)(C)C)cc2)cc1`, the entry is “inactive”; as for `Cc1cc(NS(=O)(=O)c2ccc(N)cc2)no1`, “inactive”; as for `CC(=O)Oc1cccc(O)c1`, “inactive”.
The same measure, in the same setting: the same measure for `Cc1nc2c([nH]1)c(=O)n(C)c(=O)n2Cc1ccco1`: “inactive”.
Consider `CC(=O)N/N=C/c1ccc([N+](=O)[O-])o1`, for which the Potency result is “inactive”.
On to `COc1c(N2C[C@@H]3CCCN[C@@H]3C2)c(F)cc2c(=O)c(C(=O)O)cn(C3CC3)c12`, for which the Potency entry is “inactive”.
As for `Oc1ccccc1`, the Potency result is “inactive”.
For the compound `CC(=O)O[C@@H]1C(=O)O[C@@H]2[C@H]1OC(=O)[C@@H]2OC(C)=O`, the Potency result was “inactive”.
On to `CNC(=O)c1c(I)c(NC(C)=O)c(I)c(C(=O)O)c1I`, for which the Potency entry was “inactive”.
On the same count and under the same terms, as for `COc1ccc2c(c1)c(CC(=O)OC/C=C(\C)CC/C=C(\C)CCC=C(C)C)c(C)n2C(=O)c1ccc(Cl)cc1`, the entry is “inactive”.

A short description of another experiment: qHTS for Inhibitors of the Functional Ribonucleoprotein Complex (vRNP) of Lassa (LASV) Arenavirus: Viability assay - alamar blue signal for LASV Primary Screen (AID 1347083). Note: nearly all actives have a fitted effect of over 80% in size. The following applies: cell viability, alamar blue fluorescence (LASV minigenome counter-screen); series mostly up to 57.5 µM.
Turning to `c1ccc2sc(SSc3nc4ccccc4s3)nc2c1`, the Potency result is “inactive”.
Take `CN1C(C)(C)CCCC1(C)C`: the Potency result was “inactive”.
In the case of `CCCC(=O)OCOC(=O)C1=C(C)NC(C)=C(C(=O)OC)C1c1cccc(Cl)c1Cl` (stereo unspecified), the Potency result is “inactive”.
Still for that read-out and setting: as for `C[C@@H]1CN(c2c(F)c(F)c3c(=O)c(C(=O)O)cn(C4CC4)c3c2F)C[C@H](C)N1`, the entry is “inactive”; as for `CN1CCN(N)CC1`, “inactive”.
Take `CC(=O)Oc1cc(C(C)C)c(OCCN(C)C)cc1C`: the Potency result is “inactive”.
As for `CCCCCCCCCCCCCCCC(=O)NCCO`, the Potency result is “inactive”.
As for `Cc1c(NC(=O)c2cccnc2)c(=O)n(-c2ccccc2)n1C`, the Potency result was “inactive”.
Regarding `NC(Cc1ccc(Cl)cc1)C(=O)O` (stereo unspecified), the Potency result is “inactive”.
For the compound `COc1ccc(C(=O)c2ccccc2O)c(O)c1`, the Potency entry was “inactive”.
Same read-out and setting: as for `COC(=O)N/N=C/c1c[n+]([O-])c2ccccc2[n+]1[O-]`, the entry is “inactive”.
For `Cc1cc(C(C#N)c2ccc(Cl)cc2)c(Cl)cc1NC(=O)c1cc(I)cc(I)c1O` (stereo unspecified), the Potency entry is “inactive”.
Turning to `O=C(O)[C@@H]1CSCN1`, the Potency entry is “inactive”.
The same measure, in the same setting: as for `COc1ccc(Cc2cnc(N)nc2N)cc1OC`, the entry is “inactive”.
Still for that read-out and setting: the same measure for `CN(C)[C@@H]1C(=O)C(C(N)=O)=C(O)[C@@]2(O)C(=O)C3=C(O)c4c(O)cccc4C[C@H]3C[C@@H]12`: “inactive”; for `CCCCOCCOC(=O)c1cccnc1`: “inactive”; for `CC1(C)O[C@H]2CC(=O)OC[C@]23[C@H]2CC[C@@]4(C)[C@H](c5ccoc5)OC(=O)[C@H]5O[C@]54[C@]2(C)C(=O)C[C@@H]13`: “inactive”.
Regarding `NCCNCCNCCNCCN`, the activity change, negative = reduced viability was 1.27% [at 11.5 µM].
Consider `CC(=O)OCC(=O)[C@@]1(OC(C)=O)[C@@H](C)C[C@H]2[C@@H]3C[C@H](F)C4=CC(=O)C=C[C@]4(C)[C@@]3(F)[C@@H](O)C[C@@]21C`, for which the Potency entry was “inactive”.
On the same count and under the same terms, as for `COc1ccc(C(=O)N2CCN(CC(=O)N3CCOCC3)CC2)cc1`, the entry is “inactive”.
On the same count and under the same terms, as for `Cc1c(N(C)CS(=O)(=O)O)c(=O)n(-c2ccccc2)n1C`, the entry is “inactive”; as for `CCCCCCCC/C=C/C(=O)O`, “inactive”; as for `CCN1CC(CCN2CCOCC2)C(c2ccccc2)(c2ccccc2)C1=O` (stereo unspecified), “inactive”.
For the compound `CC(=O)OCC(COC(C)=O)OC(C)=O`, the Potency entry was “inactive”.
As to `O=C(O)c1cc(-c2ccccc2)nc2ccccc12`, the Potency entry is “inactive”.
Turning to `Cc1ccc2ccc(Cl)cc2n1`, the Potency entry is “inactive”.
Still for that read-out and setting: as for `CNCC(O)c1ccc(O)c(O)c1` (stereo unspecified), the entry is “inactive”; as for `CC(C)(Sc1cc(C(C)(C)C)c(O)c(C(C)(C)C)c1)Sc1cc(C(C)(C)C)c(O)c(C(C)(C)C)c1`, “inactive”.
For `COc1ccc(C(=O)CC(=O)c2ccc(C(C)(C)C)cc2)cc1`, the Potency result is “inactive”.
The same measure, in the same setting: the same measure for `Cc1cc(NS(=O)(=O)c2ccc(N)cc2)no1`: “inactive”.
Regarding `CC(=O)Oc1cccc(O)c1`, the Potency entry was “inactive”.
Consider `Cc1nc2c([nH]1)c(=O)n(C)c(=O)n2Cc1ccco1`, for which the Potency result was “inactive”.
On to `CC(=O)N/N=C/c1ccc([N+](=O)[O-])o1`, for which the Potency entry was “inactive”.
Same read-out and setting: as for `COc1c(N2C[C@@H]3CCCN[C@@H]3C2)c(F)cc2c(=O)c(C(=O)O)cn(C3CC3)c12`, the entry is “inactive”; as for `Oc1ccccc1`, “inactive”.
On the same count and under the same terms, as for `CC(=O)O[C@@H]1C(=O)O[C@@H]2[C@H]1OC(=O)[C@@H]2OC(C)=O`, the entry is “inactive”; as for `CNC(=O)c1c(I)c(NC(C)=O)c(I)c(C(=O)O)c1I`, “inactive”.
`COc1ccc2c(c1)c(CC(=O)OC/C=C(\C)CC/C=C(\C)CCC=C(C)C)c(C)n2C(=O)c1ccc(Cl)cc1`: the Potency result was “inactive”.
